# Assay outcomes deposited in PubChem by several laboratories.
# PostGolgi yeast – growth inhibition of a yeast mutant, post-Golgi transport screen. post-Golgi transport phenotypic cell assay. inhibition, % at 10 µM. 98,000 tested, 0.9% active;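 note: yeast cells grown in 1536-well plates; yeast grown about 18 h at 30C before absorbance read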
# CYP2C19 inhib – human CYP2C19 inhibition; P33261; 96,000 tested, 21% active; CYP2C19 Supersomes, luciferin-H EGE luminescence, 30 min; inhibition, % at 5 µM;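 active = CYP2C19 inhibition above a set limit at 5 µM in the primary screen, cut at about 50% in these data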;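 note: plate controls were negative control wells for no effect and 2.5 mM tranylcypromine positive control for full effect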
# Target sequence (P33261 whole entry, looked up): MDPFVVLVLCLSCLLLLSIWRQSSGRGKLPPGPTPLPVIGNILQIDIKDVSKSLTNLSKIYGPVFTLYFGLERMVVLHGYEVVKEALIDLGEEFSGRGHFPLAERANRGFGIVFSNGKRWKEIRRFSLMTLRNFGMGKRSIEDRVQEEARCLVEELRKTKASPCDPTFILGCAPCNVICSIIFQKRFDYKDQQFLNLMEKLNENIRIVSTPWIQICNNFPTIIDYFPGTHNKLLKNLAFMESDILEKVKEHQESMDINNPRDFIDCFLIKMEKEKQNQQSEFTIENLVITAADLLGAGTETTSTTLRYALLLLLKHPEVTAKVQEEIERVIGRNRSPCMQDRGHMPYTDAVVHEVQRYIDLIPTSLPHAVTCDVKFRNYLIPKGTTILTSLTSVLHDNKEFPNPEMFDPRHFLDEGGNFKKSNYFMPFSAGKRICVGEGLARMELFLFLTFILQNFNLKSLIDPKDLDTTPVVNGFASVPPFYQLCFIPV
# PostGolgi ctrl – growth of the yeast control strain, post-Golgi counter-screen; efflux-deficient yeast background strain, growth absorbance A615, 16 h; inhibition, % at 10 µM; 98,000 tested, 5% active; AID 738
# CYP2C9 inhib – inhibitors of human CYP2C9; P11712; CYP2C9 Supersomes, luciferin-H conversion, luminescence; inhibition, % at 5 µM; 96,000 tested, 20% active;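 active = blocking of liver enzyme CYP2C9 beyond about 50% at 5 µM, limit read from the data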
# CYP2C19 act – cytochrome P450 2C19 (human) activation | 96,000 tested, under 10 active | AID 1025 | activation factor at 5 µM | recombinant CYP2C19, luciferin-H EGE luminescence; active compounds read high; 0 = fully inhibited enzyme, 1 = untreated enzyme;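 active = activation factor of at least 2 at 5 µM in the primary screen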;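 note: 0 = wells with 2.5 mM tranylcypromine and 1 = vehicle-only wells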
# CYP2C9 act – CYP2C9 (human) activation. P11712. recombinant CYP2C9, luciferin-H conversion, luminescence; active compounds read high; factor 1 = untreated enzyme, 0 = blocked. activation factor at 5 µM. 96,000 tested, 1.4% active. AID 1024;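 active = activation factor of 2 or more for CYP2C9 at a 5 µM dose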;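 note: 0 = sulfaphenazole-blocked wells and 1 = vehicle-only wells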
# An asterisk follows results filed as active; / = not tested or not shown. An excerpt weighted towards active compounds, which were near 32% of everything screened. Cut-off read from the data, not from the text of the source, unless noted: active = inhibition above about 30%; inactive = the rest.
SMILES,PostGolgi yeast,CYP2C19 inhib,PostGolgi ctrl,CYP2C9 inhib,CYP2C19 act,CYP2C9 act
Cc1c(NS(=O)(=O)c2ccc(Br)s2)c(=O)n(-c2ccccc2)n1C,11,47,-1,54*,0.5,0.5
CCOC(=O)c1c(NC(=O)COC)sc(C(C)=O)c1C,11,17,11,38,0.8,0.6
COc1ccc(C(=O)Oc2cc(/C=N/NC(N)=S)ccc2OC)cc1,17,2,7,1,1,1
O=C(CSc1nnnn1-c1ccc2c(c1)OCCO2)N1CCc2ccccc21,-7,3,11,-35,1,1.3
CCCNC(=S)N1CCC(c2nc3cc(C)c(C)cc3[nH]2)CC1,7,23,3,16,0.8,0.8
O=c1c(Cl)c(N/N=C/c2ccc(Br)cc2)cnn1-c1ccccc1,11,-1,3,12,1,0.9
CCCCn1c(SCC(=O)NCc2ccco2)nc2ccc(N3CCOCC3)cc2c1=O,3,22,9,60*,0.8,0.4
CCS(=O)(=O)n1nc(-c2ccc(C)cc2)nc1N,-2,32,4,12,0.7,0.9
CN(C(=O)c1cc2sccc2n1C)C1CCCCC1,2,74*,5,21,0.3,0.8
CCn1c(SCC(=O)NCc2ccc(F)cc2)nc2c(c1=O)SC(C)C2 (configuration not stated),18,6,19,63*,0.9,0.4
O=C(NCC1CCCCC1)C1CCN(C(=O)NC2CCCCC2)CC1,19,20,-6,37,0.8,0.6
COc1cc(/C=N/NC(=O)c2c(-c3ccccc3)noc2C)ccc1O,4,52*,-1,77*,0.5,0.2
CCOC(=O)N1CCC(NC(=O)CSCc2cnn(-c3ccccc3)c2-n2cccc2)CC1,9,57*,3,51*,0.4,0.5
O=C(NCc1cccnc1)c1cccc2c1C(=O)N(Cc1cccnc1)C2,0,76*,3,46,0.2,0.5
Cc1ccc(Cn2nnc3c(=O)n(CC(=O)N4CCN(c5ccccc5)CC4)cnc32)cc1,13,38,1,6,0.6,0.9
COc1ccc(-c2nnc(SCc3cccc(C)c3)n2N)cc1,-6,52*,5,-14,0.5,1.1
Cc1cc(NC(=O)c2c([N+](=O)[O-])c(C)nn2C)no1,-11,14,8,2,0.9,1
CC(C)C(=O)N1CCN(c2ccc(NC(=O)c3ccc4c(c3)OCCO4)cc2Cl)CC1,2,25,1,35,0.7,0.7
CCc1ccc(NC(=O)CS(=O)CC(=O)NCC2OCCc3ccccc32)cc1 (configuration not stated),-2,46,9,74*,0.5,0.3
CS(=O)(=O)N(CC(=O)N1CCCC1)c1cccc(Cl)c1Cl,-4,15,3,2,0.9,1
O=C(Nc1nnc(C(F)(F)F)s1)C1COc2ccccc2O1 (configuration not stated),-2,56*,23,99*,0.4,0
CCOC(=O)Nc1ccc2ncn(C)c(=O)c2c1,-4,2,8,6,1,0.9
C=CCN1CCN(C(c2cc(OC)ccc2OC)c2nnnn2CC2CCCO2)CC1 (configuration not stated),14,-4,3,-1,1,1
Cc1ccc(CNC(=O)CSc2nnnn2C)cc1,13,16,2,24,0.8,0.8
O=C(NCc1n[nH]c(=S)n1-c1ccc(F)cc1)c1ccco1,0,20,13,-7,0.8,1.1
SMILES,PostGolgi yeast,CYP2C19 inhib,PostGolgi ctrl,CYP2C9 inhib,CYP2C19 act,CYP2C9 act
COc1ccc(NC(=O)CSc2nnc(CCC(=O)Nc3ccc(C)c(Cl)c3)n2C)cc1,-5,12,4,66*,0.9,0.3
Cc1cc(Cl)cc(C)c1OCCCCN1CCOCC1,35*,54*,-2,0,0.5,1
C=CCNc1nc(Nc2ccc(OC)cc2)nc(OCC)n1,-7,10,-5,3,0.9,1
COc1ccc(-c2noc(CCC(=O)N3CCN(c4cc(C)ccc4C)CC3)n2)cc1,-3,65*,6,78*,0.4,0.2
O=C(CSc1ccc(Cl)cc1)N1CCN(c2ccc([N+](=O)[O-])cc2Cl)CC1,82*,11,78*,37,0.9,0.6
CC12CCC(C(=O)Nc3cc(Cl)ccc3Cl)(C/C1=N\O)C2(C)C (configuration not stated),-7,26,1,-206,0.7,3.1*
CC(C)c1ccc(NC(=O)NC2CCN(CC(=O)Nc3cccc4ccccc34)CC2)cc1,-1,56*,9,13,0.4,0.9
COc1cc(C2c3c(oc4ccccc4c3=O)C(=O)N2Cc2ccncc2)ccc1O (configuration not stated),-3,47,5,73*,0.5,0.3
O=C(Nc1cccnc1)C1CCCN(S(=O)(=O)c2cccc3nsnc23)C1 (configuration not stated),2,69*,0,70*,0.3,0.3
CCn1c(C)[n+](CC(O)COCC2CC=CCC2)c2ccccc21 (configuration not stated),-4,-13,3,-4,1.1,1
O=C(c1ccc2ccccc2c1)N1CCN(c2ccc(C(F)(F)F)cn2)CC1,-1,6,4,19,0.9,0.8
COc1ccc(-c2nnnn2CCc2ccccc2)cc1,15,98*,17,71*,0,0.3
COc1ccc(C2CC(c3ccc(Cl)cc3Cl)n3nc(N)nc3N2)cc1 (configuration not stated),9,/,-2,/,/,/
Cc1ccc2cc3c(nc2c1)N(Cc1ccco1)CC3,9,9,2,5,0.9,1
O=C(CCCC(=O)N1CCN(c2ccccc2F)CC1)N1CCN(c2ccccc2F)CC1,0,8,19,16,0.9,0.8
COc1ccc(-c2coc3cc(O)ccc3c2=O)cc1OC,8,5,13,-106,0.9,2.1*
Cc1cccc(N2C(=O)CC(N3CCOCC3)C2=O)c1 (configuration not stated),8,17,-5,-13,0.8,1.1
CCCC(=O)Nc1ccc(C(=O)Nc2nc(CC(=O)OCC)cs2)cc1,-16,27,1,41,0.7,0.6
CC(C)Cn1c(CN2CCCCC2C)nc2c1c(=O)n(C)c(=O)n2C (configuration not stated),-3,8,3,12,0.9,0.9
CCN(CC(=O)NCc1ccccn1)S(=O)(=O)c1ccc(Cl)cc1,4,40,27,5,0.6,0.9
O=C(Nc1ccc(Cc2ccncc2)cc1)c1ccc(Cl)c([N+](=O)[O-])c1,67*,77*,78*,76*,0.2,0.2
CCCN1CCCc2cc(CN(CCCN3CCOCC3)C(=O)Nc3ccc(OCC)cc3)ccc21,4,9,7,8,0.9,0.9
CCOC(=O)c1sc(NC(=O)CSc2nc(-c3ccco3)cc(C(F)(F)F)n2)c(C#N)c1C,-10,43,-8,74*,0.6,0.3
CC1CCCCN1CC(=O)Nc1sc2c(c1C#N)CCC2 (configuration not stated),12,51*,7,61*,0.5,0.4
